Assay results taken from PubChem BioAssay (NCI).
Compounds without any hit were thinned out: in the full panel of roughly 83,000, 20% have a hit.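 For each line, cells grew in 96-well plates with the test compound present at a single concentration for 48 hours.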 Calls of active or inactive are those of the source. How the source made its calls: active means growth percent below 10; inactive means the rest.

Experiments:
Assay in all cases: NCI-60 one-dose screen, 48 h (100 = growth as untreated, 0 = no growth, -100 = all killed)
Details in all cases: 10 µM unless noted
[1] = system: SR leukemia
[2] = system: RPMI-8226 leukemia
[3] = system: OVCAR-8 ovarian
[4] = system: OVCAR-5 ovarian
[5] = system: OVCAR-4 ovarian
[6] = system: SK-OV-3 ovarian
[7] = system: IGROV1 ovarian
[8] = system: OVCAR-3 ovarian
[9] = system: HS 578T breast
[10] = system: NCI/ADR-RES ovarian
[11] = system: T-47D breast
[12] = system: BT-549 breast
[13] = system: MDA-MB-435 melanoma
[14] = system: SW-620 colon
[15] = system: MCF7 breast
[16] = system: HCT-116 colon
[17] = system: HCC-2998 colon
[18] = system: KM12 colon

Measured: growth

NCc1cn2cc(Cl)sc2n1
inactive: [1] 102% | [2] 106% | [3] 105% | [4] 98% | [5] 100% | [6] 103% | [7] 109% | [8] 114% | [9] 113% | [10] 111% | [11] 111% | [12] 111% | [13] 113% | [14] 106% | [15] 95% | [16] 107% | [17] 102% | [18] 106%

COc1cnc2c(c1)C(=O)c1c-2n(CCCBr)c(=O)c2cc([N+](=O)[O-])ccc12
inactive: [9] 36.9% | [10] 11.6% | [12] 25.5% | [13] 11.4% | [14] 12.1% | [17] 13.7%
active: [1] 7.47% | [2] -12.9% | [3] 2.09% | [4] 5.53% | [5] 5.15% | [6] 8.4% | [7] 2.21% | [8] -44.1% | [11] 2.87% | [15] 1.77% | [16] -24.8% | [18] 1.44%

CCN(C(=O)CN1CCN(c2cc3c(cc2F)c(=O)c(C(=O)O)cn3C2CC2)CC1)c1nc(-c2ccc(OC)cc2)cs1
active: [2] 3.09% | [8] 6.96%
inactive: [1] 23.7% | [3] 59.6% | [4] 92% | [5] 37.2% | [6] 97.1% | [7] 67.4% | [9] 81.8% | [10] 59.3% | [11] 78.7% | [12] 73.1% | [13] 53.2% | [14] 49% | [15] 73.9% | [16] 40% | [17] 85.4% | [18] 52.9%

c1c2c(cc3c1OCO3)Cc1cc3c(cc1Cc1cc4c(cc1C2)OCO4)OCO3
inactive: [1] 91.9% | [2] 111% | [3] 101% | [4] 102% | [5] 98.3% | [6] 101% | [7] 104% | [8] 123% | [9] 104% | [10] 113% | [11] 108% | [12] 113% | [13] 105% | [14] 109% | [15] 90.8% | [16] 115% | [17] 112% | [18] 126%

O=C1CC(c2nc3ccccc3s2)CN1C1CCCCC1 (stereo unspecified)
inactive: [1] 97.1% | [2] 98.4% | [3] 95.4% | [4] 99.8% | [5] 94.1% | [6] 91.6% | [7] 95% | [8] 101% | [9] 98.9% | [10] 89.4% | [11] 88.2% | [12] 97.1% | [13] 107% | [14] 107% | [15] 89.1% | [16] 108% | [17] 95.2% | [18] 98%

COc1ccc(CCN2CC=Cn3c2nc2ccccc2c3=O)cc1
active: [8] -1.6% | [13] -4.94% | [17] 5.15% | [18] 4.27%
inactive: [1] 22.1% | [2] 21.4% | [3] 22.2% | [4] 45% | [5] 41.6% | [6] 59.8% | [7] 32.2% | [9] 37.9% | [10] 15% | [11] 75% | [12] 17.2% | [14] 25.9% | [15] 18.9% | [16] 10.2%

Cc1cc(Nc2nc(N3CCOCC3)nc3ccccc23)n[nH]1
inactive: [1] 10.8% | [2] 82.5% | [3] 104% | [4] 88.7% | [5] 52.5% | [6] 20.5% | [7] 30.9% | [8] 58.6% | [9] 16.3% | [10] 86.3% | [11] 72.5% | [12] 61.5% | [13] 57.4% | [14] 79.3% | [15] 47.8% | [16] 40.1% | [17] 83.4% | [18] 10.3%

O=C(NCc1cccc(C(F)(F)F)c1)[C@H](CCC(=O)N1CCN(C2CCCCC2)CC1)N1C(=O)[C@@H](N2C(=O)OC[C@@H]2c2ccccc2)[C@H]1/C(Cl)=C/c1ccccc1
inactive: [2] 14.1% | [3] 64.3% | [4] 87% | [5] 51.6% | [6] 56% | [7] 36.8% | [8] 47.6% | [9] 50% | [10] 35.7% | [11] 61.3% | [12] 60.1% | [13] 52.1% | [14] 74.9% | [15] 29.6% | [16] 34.3% | [17] 31.9% | [18] 34.5%
active: [1] -36.3%

Cn1cc(-c2csc(-c3cn(C)c4ncccc34)n2)c2ccccc21
active: [1] 9.51% | [8] -4.76% | [13] -40.1%
inactive: [2] 22.4% | [3] 30.2% | [4] 64.6% | [5] 71.6% | [6] 36.6% | [7] 42.8% | [9] 46% | [10] 22.8% | [11] 31.8% | [12] 22% | [15] 13% | [16] 20.5% | [17] 37.6% | [18] 23.1%

O=[N+]([O-])c1cccc(-c2nc3sccn3c2-c2ccnc(NCCNS(=O)(=O)c3ccc(C(F)(F)F)cc3)n2)c1
inactive: [1] 39.2% | [3] 26.1% | [4] 87.4% | [5] 31.2% | [6] 74% | [7] 27.1% | [8] 40.5% | [9] 66.4% | [10] 26.9% | [12] 26.4% | [13] 20.7% | [14] 69.8% | [15] 21.9% | [16] 35.6% | [17] 65.2% | [18] 22.5%
active: [2] 4.8% | [11] -3.01%

O=C(Nc1nc(-c2ccccc2)cc(-c2ccc(Cl)cc2)n1)c1ccncc1
inactive: [1] 108% | [2] 92.3% | [3] 100% | [4] 104% | [5] 90.2% | [6] 94.6% | [7] 95.3% | [8] 98.6% | [9] 100% | [10] 89.1% | [11] 83% | [12] 101% | [13] 96.8% | [15] 84.6% | [16] 87.6% | [17] 102% | [18] 100%

COc1cc(C2CC(=O)Nc3c2cnn3Cc2ccco2)cc2c1OCCO2 (stereo unspecified)
active: [1] 8.04% | [13] 4.28%
inactive: [2] 77.2% | [3] 101% | [4] 86.2% | [5] 94.3% | [6] 97.7% | [7] 56.3% | [8] 73.9% | [9] 83.6% | [10] 88.9% | [11] 88.8% | [12] 87.7% | [14] 56.6% | [15] 54.1% | [16] 72.5% | [18] 48.4%

CCN(CC)CC#CCOC(=O)[C@]1(C)CCC[C@@]2(C)[C@H]1CC(C=O)=C1C=C(C(C)C)CC[C@@H]12
inactive: [1] 20.1% | [2] 27.8% | [3] 73.5% | [4] 82.7% | [5] 69.5% | [6] 73.4% | [7] 63.2% | [8] 69.1% | [9] 67.1% | [10] 70.9% | [11] 41.8% | [12] 53% | [13] 76.4% | [14] 57.2% | [15] 68.1% | [16] 36.1% | [17] 94.6% | [18] 55.3%

O=C(CN1CCN(c2cc3c(cc2F)c(=O)c(C(=O)N/N=C/c2ccccc2)cn3C2CC2)CC1)N/N=C\c1ccccc1
inactive: [1] 61% | [2] 39.2% | [3] 73.9% | [4] 98.6% | [5] 89.8% | [6] 124% | [7] 54.4% | [8] 77% | [9] 84.8% | [10] 77.1% | [11] 92% | [12] 65.2% | [13] 78.6% | [14] 87.8% | [15] 53.2% | [16] 70.7% | [17] 91% | [18] 71.1%

CCCCCCCCCCCCCCCCCCNC(=O)[C@H]1CSC(c2ccc(F)c(OC)c2)N1 (stereo partly specified)
active: [1] -42.1% | [2] -49.3% | [3] -28.2% | [4] -87.9% | [5] -3.83% | [7] -6.12% | [8] -85.6% | [9] -30.7% | [10] -42.6% | [11] -72.3% | [12] -75.9% | [13] -92.7% | [15] -71.7% | [16] -85.5% | [17] -91.4% | [18] -72.3%
inactive: [6] 10.5%

CCN(CC)CCCNc1cc(OC)cc2nc3cc(Cl)ccc3nc12
active: [1] -34.6% | [2] -14.3% | [3] -8.47% | [4] -39.3% | [5] -11% | [6] 6.29% | [7] -29.9% | [8] -48.9% | [10] -50.2% | [12] 2.46% | [13] -90.4% | [15] -2.19% | [16] -91.8% | [18] -51.4%
inactive: [9] 23.3% | [11] 29.8% | [17] 27.5%

O=C(CN1CCN(c2cc3c(cc2F)c(=O)c(C(=O)O)cn3C2CC2)CC1)Nc1nc(-c2ccccc2)cs1
inactive: [1] 90.5% | [2] 66.3% | [3] 52.1% | [4] 97.7% | [5] 97.5% | [6] 93.9% | [7] 84.7% | [8] 90.3% | [9] 60.5% | [10] 92.7% | [11] 72.8% | [12] 73.7% | [13] 86.6% | [14] 91.7% | [15] 86.8% | [16] 81.2% | [17] 92.6% | [18] 89.6%
